# HT1080 IDH1KD tx = HT-1080 IDH1 knockdown cell toxicity (counter line); AID 686971; HT-1080 IDH1 knockdown viability, ATP luminescence, 48 h; Potency, µM (doses to about 46.1 µM), for inactives: at the top dose activity, negative = toxicity, actives largely listed as cytotoxic; 360,000 compounds, 2% hits;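 further: 0% = DMSO wells and -100% = cell-free medium wells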
#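 IDH1KD HT-1080 cells, 750/well, RPMI + 5% FBS; compound pinned after 2 h settling; 48 h, 37 °C; CellTiter-Glo luminescence; % activity normalised to DMSO and no-cell wells; curves fitted, classed by r2 and efficacy.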
# ATXN2 expr inh = reduces ATXN2 reporter expression in HEK-293 cells; HEK-293 ATXN2-luciferase reporter, luminescence, 24 h; Potency, µM (titrated, usually from 57 µM), for inactives: top-dose activity change, negative = inhibition, most hits filed as inhibitors; 360,000 compounds, 0.72% hits; further: on the % scale 0 is the no-effect control and ±100 the full control effect; nearly all actives have a fitted effect of over 55% in size
#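 ATXN2-luciferase reporter cells (luciferase flanked by upstream and downstream ATXN2 gene portions) were treated 24 h at 37 °C with compounds at up to 57 uM. SteadyGlo luminescence gave expression; GF-AFC fluorescence gave viability.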
# ATXN viability = viability counter-screen for ATXN expression inhibitors; S2 cells (HEK-293 line with an ATXN2-luciferase reporter) viability, CellTiter-Fluor protease fluorescence, 24 h; Potency, µM (highest dose often 56.7 µM), hits mostly cytotoxic; 400,000 compounds, 0.49% hits; further: nearly all actives have a fitted effect of over 40% in size
# HepG2 viability = counter-screen for TGF-b inhibitors: cytotoxicity in HepG2 cells | HepG2 CAGA-GFP viability, ATP luminescence, 18 h | Potency, µM (top dose mostly 46.1 µM), for the others: at the top dose activity change, negative = cytotoxicity, actives largely listed as cytotoxic | 410,000 compounds, 0.76% hits | AID 588856
#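 HepG2 CAGA-GFP cells (1000/well, DMEM with 1% FBS) received compound, then TGF-beta at 500 pg/mL final, and were incubated 18 hours at 37 degrees C. Viability was read by CellTiter-Glo luminescence. Media-only wells were set as complete cell-killing and DMSO as no toxicity.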
# HT1080-NT tox = kills 2HG-producing HT-1080-NT fibrosarcoma cells; HT-1080-NT fibrosarcoma viability, CellTiter-Glo ATP luminescence, 48 h; Potency, µM (doses to about 46.1 µM), for inactives: at the top dose activity, negative = less viability, usual class: cytotoxic; 360,000 compounds, 1.6% hits; AID 686970;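 further: NT is the 2HG producing partner of a matched IDH1 knockdown line; 0% = DMSO-treated cells and -100% = media-only wells without cells; nearly all actives have a fitted effect of over 55% in size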
#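 Read-out is CellTiter-Glo luminescence after 10 minutes at room temperature, following 48 hours' compound treatment of HT-1080-NT cells (750 cells/well, RPMI, 5% FBS, 37 degrees C).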
# TGFb inhibitor = TGF-b pathway inhibition. HepG2 CAGA-GFP TGF-b/SMAD3 reporter, GFP fluorescence, 18 h; TGF-beta stimulated, 500 pg/mL final. Potency, µM (titrated, usually from 46.1 µM), for inactives: at the highest dose activity, negative = inhibition, hits mostly inhibitors. 410,000 compounds, 1.2% hits; further: on the % scale 0 is the no-effect control and ±100 the full control effect; nearly all actives have a fitted effect of over 65% in size
#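 TGF-beta reporter screen: HEPG2 CAGA-GFP, 1% FBS, 500 pg/mL TGF-beta final, 18 h; per-cell GFP summed per well; curves fitted and categorized by class.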
# Starred values were filed as active, the others as inactive; i = inactive; ? = inconclusive; · = not tested or not shown; [ ] = dose if it differs, or a comment. Only some compounds are listed: those with a hit (about 3.9% of all), similar ones and a draw of the others. The call rests on the fitted dose curve; in most records, active means well fitted curve in the direction sought with a large enough effect; inconclusive means small, poorly fitted or top-dose-only effect, or another doubt; inactive means no such curve, though single readings can be large; an effect the other way counts as inactive or inconclusive. Potency means the concentration at half of the fitted maximal effect.
SMILES,HT1080 IDH1KD tx,ATXN2 expr inh,ATXN viability,HepG2 viability,HT1080-NT tox,TGFb inhibitor
COc1cccc(Nc2nc(C(N)C(C)C)cs2)n1 (stereo not given),-13.2%,-6.1%,i,-17.6%,?,-5.8%
COc1ccc(-c2cn[nH]c2-c2ccc(O)cc2O)cc1OC,-1.2%,3.9%,i,0.5%,-10.6%,13.9%
Cc1ccccc1-c1noc(-c2ccc(NCC3CCCO3)c([N+](=O)[O-])c2)n1 (stereo not given),·,16.7%,i,1.0%,·,-0.4%
CC(C)NC(=O)c1cnc2sc(N3CCCCCC3)nn2c1=O,·,·,·,0.3%,·,?
COCCCNC(=O)c1ccc([N+](=O)[O-])cc1,4.0%,12.0%,i,1.9%,5.8%,1.7%
Cc1ccc(NC(=O)CSc2nc3ccccc3c(=O)n2CCCN2CCCCC2)cc1Cl,?,?,?,14.1µM*,23.1µM*,?
NC(=S)N=Nc1c(O)n(Cc2ccccc2)c2ccccc12,-22.8%,-12.6%,i,-38.3%,-20.9%,-13.6%
COc1cc(SC)ccc1C(=O)Nc1nc2ccccc2[nH]1,1.46µM*,0.316µM*,i,10µM*,1.64µM*,18.4%
N#CC1=C(N)Oc2ccc3ccc(O)cc3c2C1c1cccnc1 (stereo not given),-16.6%,7.9%,i,4.0%,7.0%,-8.3%
CC(CN1CCc2nnc(CNC(=O)c3cccc(F)c3)n2CC1)c1ccccc1 (stereo not given),·,·,i,·,·,·
Cc1cc2nc(C3CCN(Cc4nnnn4Cc4cccs4)CC3)[nH]c2cc1C,1.26µM*,0.0%,i,-15.2%,?,-5.2%
COC(=O)C1=C(C)N(Cc2ccccc2)C(=NCCc2c[nH]c3ccccc23)N[C@H]1c1ccccc1,-20.7%,?,?,10µM*,-16.9%,?
COc1cccc(/C=N/NC(=O)c2cnccn2)c1OC,4.7%,13.6%,i,12.6µM*,1.9%,0.0%
CCCOc1ccc(C2c3c(-c4ccccc4O)n[nH]c3C(=O)N2CCCOCC)cc1OCC (stereo not given),·,?,·,-41.0%,·,?
CN(C)CCOC1c2ccccc2CCc2ccc3ccccc3c21 (stereo not given),16.4µM*,-37.4%,?,-18.2%,20.6µM*,?
Cc1ccc(NC(=O)CSc2nc3ccccc3nc2Cc2ccccc2F)cc1F,·,9.2%,i,-2.1%,·,0.4%
COc1ccc(N2C(=O)CC(Sc3ncn[nH]3)C2=O)c(OC)c1 (stereo not given),10µM*,22.4µM*,·,-4.3%,?,?
OCC1CCCN(c2nc3cc4c(cc3cc2CNCc2cccc(C(F)(F)F)c2)OCO4)C1 (stereo not given),·,·,i,·,·,·
COc1ccc(/C=N/Nc2nc(Nc3ccccc3)nc(N3CCCC3)n2)cc1[N+](=O)[O-],?,0.0%,?,-24.2%,14.6µM*,5.7%
Cc1ccc(Cl)cc1N1CCN(C(=O)c2c(C)oc3ncnc(N4CCCCC4)c23)CC1,·,28.2µM*,?,-66.0%,·,?
Cc1ccc(C(=O)C(C)OC(=O)c2cc3cc([N+](=O)[O-])ccc3oc2=O)cc1 (stereo not given),11.2µM*,-28.8%,?,-40.8%,-15.4%,?
O=C1[C@H](Cc2ccccc2)NCC=CC[C@H](c2ccc(Cl)cc2)N1Cc1ccc(Cl)cc1,?,?,31.6µM*,-59.9%,?,?
CC1(C)C(N(O)C(=O)Nc2ccccc2)N(c2cccc(Cl)c2)C(=O)N1O (stereo not given),-1.2%,-9.1%,i,-11.7%,-7.4%,3.6%
N#CC1=C(N)Oc2c(O)cc3ccccc3c2C1c1ccsc1 (stereo not given),14.6µM*,?,i,-21.9%,20.6µM*,?
COc1cc(/C=C/c2nc(-c3ccccc3O)n[nH]2)cc(OC)c1OC,?,-8.8%,i,11.2µM*,?,?
SMILES,HT1080 IDH1KD tx,ATXN2 expr inh,ATXN viability,HepG2 viability,HT1080-NT tox,TGFb inhibitor
C/C(=N\NC(=O)c1ccc(N/N=C(\C)c2ccc(O)cc2)cc1)c1ccc(O)cc1,?,·,?,11.2µM*,-28.9%,12.6µM*
O=C1CC2(CCCC2)CC(=O)N1,·,7.8%,i,·,·,·
CC(=O)OCCCNc1cc(Sc2nc3ccccc3s2)c2nonc2c1[N+](=O)[O-],1.1%,15.8µM*,·,-4.4%,-4.2%,?
Cc1ccc(NC(=O)CSc2nc3ccc(NC(=O)COc4ccc(C)cc4)cc3s2)cc1,·,7.2%,?,-14.5%,·,-2.3%
O=c1[nH]c(=O)n([C@H]2O[C@H](CO)[C@@H](O)[C@@H]2O)cc1/C=C\Br,·,-8.8%,i,·,·,·
O=C(Nc1cc(Cl)ccc1Cl)c1cc(S(=O)(=O)N2CCCc3ccccc32)ccc1F,·,6.6%,i,-8.3%,·,1.5%
Cc1nnc(SCC(=O)N2CCCC2)n1-c1ccc(F)cc1,18.8%,-6.7%,i,4.47µM*,14.9%,0.0%
Cc1ccccc1-n1nc(CO)c(C(=O)NCC(c2ccccc2)c2ccccc2)n1,·,·,·,-24.0%,·,-14.0%
C=CC[C@@H](CC(=O)N(CCO)Cc1ccccc1)C(=O)N[C@H](COC(=O)[C@@H](CC=C)CC(=O)OC(C)(C)C)Cc1c[nH]c2ccccc12,-25.2%,?,·,-42.8%,-25.9%,12.6µM*
CC(=O)C1=C(C)NC(SCC(N)=O)=C(C#N)C1CC(C)C (stereo not given),0.7%,3.0%,i,-5.6%,-15.8%,8.8%
COc1ccc(NC(=O)c2oc3ccccc3c2NC(=O)c2cc(=O)c3ccccc3o2)cc1,·,-4.9%,i,-19.8%,·,5.7%
c1cc(-c2cc3nc(NC4CCCCC4)ccn3n2)ccc1OCCN1CCOCC1,20.6µM*,?,25.1µM*,-71.9%,20.6µM*,11.2µM*
COc1cc2c(cc1OC)C(c1ccccc1)N(C(=O)CCl)CC2 (stereo not given),?,28.2µM*,·,-0.3%,?,-20.1%
OCCNCC(O)Cn1c2ccccc2c2ccccc21 (stereo not given),-0.3%,-6.3%,i,3.1%,-1.0%,0.4%
CCOC(=O)c1ccc(N2C(=O)c3n[nH]c(C)c3C2c2ccccc2)cc1 (stereo not given),-1.6%,7.8%,i,-15.3%,-11.7%,5.3%
CNc1nc(N/N=C/c2cc([N+](=O)[O-])ccc2F)nc(Nc2ccccc2)n1,-5.1%,·,?,-26.2%,0.0%,-27.9%
Nc1ccc2cc3ccc(N)cc3nc2c1,·,2.51µM*,?,·,·,·
COc1ccc(C2CC(c3ccc(Cl)cc3)=NN2c2ccc(S(N)(=O)=O)cc2)cc1 (stereo not given),?,0.0%,·,17.8µM*,?,?
CC(=O)N(C(C)=O)N1C(=O)/C(=C/c2ccc(Cl)cc2)SC1=S,?,?,?,-35.8%,-15.8%,15.8µM*
CN(C)S(=O)(=O)c1ccc(N2CCN(S(=O)(=O)c3ccc(F)cc3)CC2)c(Cl)c1,7.08µM*,-33.0%,i,-57.5%,10µM*,?

# Compound activity: PubChem, National Center for Advancing Translational Sciences (NCATS)
